Where “and” joins values, the source holds several entries; their conditions need not be identical. Equal entries are not always repeated. Results filed as inconclusive are left out. Calls of active or inactive are those of the source. The call rests on the fitted dose curve; in most records, active means well fitted inhibition curve with a large enough effect; inconclusive means small, poorly fitted or top-dose-only effect; inactive means no such curve, though single readings can be large or run the other way.
test: qHTS for Inhibitos of Bacillus subtilis Sfp phosphopantetheinyl transferase (PPTase): Chemistry Optimization Followup in B. Subtilis 168; details: B. subtilis 168 growth, BacTiter-Glo luminescence, 5 h; series mostly up to 114 µM; activity change, negative = inhibition: at the top concentration
Description: Phosphopantetheinyl transfer is a process essential to cellular viability and maintenance. Cell-permeable and stable compounds acting as PPTase inhibitors are anticipated to be antimicrobial agents in organisms with complimenting genotypes. […] This experiment evaluated a series of test compounds for antimicrobial activity with B. subtilis 168 (genotype: acpS+ and sfp-), a strain that contains a frameshift mutation in the sfp locus and thus requires a functional AcpS gene product for viability. [Mootz HD, 2001] This strain is expected to be sensitized to cell-permeable AcpS inhibitors, and insensitive to Sfp inhibitors. NIH Chemical Genomics Center [NCGC] NIH Molecular Libraries Probe Centers Network [MLPCN] MLPCN Grant: MH083266-01 Assay Submitter (PI): Michael Burkart, University of California, San Diego
Innoculum preparation. Bacillus subtilis 168 is maintained on lysogeny broth (LB) solidified by the addition of 1.5% w/v agar. Single colonies were used to LB medium (2 mL) and shaken overnight at 30 masculineC. In the morning, this culture (100 ul) was used to seed a fresh LB medium (10 mL) and was shaken at 30 masculineC until the culture OD600 reached 0.5. This culture was diluted 1:100 in fresh LB medium to provide the inoculum below. Bacterial susceptibility. LB medium (2 uL) is dispensed into wells of a sterile white 1536-well plate. Test compounds (23 nL) prepared as serial dilutions in DMSO are added to the plate by pintool transfer. Innoculum (2 uL) is added, the plates are covered with a vented Kalypsys assay lid and incubated at 30 masculineC. After 5 h, Bac-Titer Glo (4 uL; Promega Corp, Madison, WI) is added to the plates. They are incubated 10 minutes at room temperature and then the luminescence detected in a ViewLux multimodal plate reader.

Activity change, negative = inhibition, inactive:
Cc1cc(C)nc(NC(=S)N2CCN(c3ncccc3C#N)CC2)c1 -10.9%
Cc1ccnc(NC(=S)NCCN(C)c2cccc(C(F)(F)F)c2)c1 -19.2%
Cc1cc(C)nc(NC(=S)N2CCN(c3ccncc3)CC2)c1 -18.6%
Cc1cncc(NC(=S)N2CCN(c3cccc(C(F)(F)F)c3)CC2)c1 -23.5%
Cc1cc(C)nc(NC(=S)N2CCN(c3ccc(Cl)nn3)CC2)c1 -33.3%
Cc1cc(C)nc(Nc2nnc(N3CCN(c4cccc(C(F)(F)F)c4)CC3)s2)c1 -13.3%
Cc1ccnc(NC(=S)N2CCN(c3cccc(C(F)(F)F)c3)C2)c1 -10.5%
Cc1cc(C)nc(NC(=S)N2CCN(c3ccc4cn(C)nc4c3)CC2)c1 -14.6%
Cc1cc(C)nc(NC(=S)N2CCN(Cc3c(F)cccc3Cl)CC2)c1 -23.3%
Cc1ccnc(NC(=S)N2CCN(c3ccc(N)cc3)CC2)c1 -18.5%
COc1ccc(NC(=S)N2CCN(c3cccc(C(F)(F)F)c3)CC2)nc1 -22%

Potency, active:
Cc1ccc(N2CCN(C(=S)Nc3cc(C)ccn3)CC2)cc1 59.1 µM
Cc1cc(C)nc(NC(=S)N2CCN(c3cc(Cl)c(Cl)cc3Cl)CC2)c1 21 µM
FC(F)(F)c1cccc(N2CCN(C(=S)Nc3cc(C(F)(F)F)ccn3)CC2)c1 13.2 µM
Cc1cc(C)nc(NC(=C(C#N)C#N)N2CCN(c3cccc(C(F)(F)F)c3)CC2)c1 37.3 µM
Cc1cc(C)nc(/N=C(\NC#N)N2CCN(c3cccc(C(F)(F)F)c3)CC2)c1 46.9 µM
Cc1ccnc(NC(=S)NC2CCN(c3cccc(C(F)(F)F)c3)CC2)c1 46.9 µM
Cc1ccnc(NC(=S)N2CCN(c3cccc(C(F)(F)F)c3)CC2)c1 41.8 µM and 14.8 µM and 16.7 µM
Cc1cc(C)nc(NC(=S)N2CCN(c3ccc(C(F)(F)F)cc3[N+](=O)[O-])CC2)c1 41.8 µM
Cc1cc(C)nc(NC(=S)N2CCN(c3ccc(Cl)cc3F)CC2)c1 23.5 µM
Cc1ccnc(NC(=S)N2CCC(Nc3cccc(C(F)(F)F)c3)CC2)c1 37.3 µM
FC(F)(F)c1cnc(N2CCN(C(=S)Nc3cc(Cl)ccn3)CC2)c(Cl)c1 14.8 µM
FC(F)(F)c1cccc(N2CCN(C(=S)Nc3ccncc3)CC2)c1 41.8 µM
FC(F)(F)c1cccc(N2CCN(C(=S)Nc3ncnc4ccccc34)CC2)c1 6.63 µM
Cc1ccnc(NC(=S)N[C@H]2CCN(c3cccc(C(F)(F)F)c3)C2)c1 52.7 µM
Cc1cc(C)nc(NC(=S)N2CCN(Cc3cccc4ccccc34)CC2)c1 37.3 µM
Cc1ccnc(NC(=S)N2CCN(c3ccc(Cl)c(Cl)c3)CC2)c1 11.8 µM
Cc1ccnc(NC(=S)N2CCN(c3cc(F)cc(Cl)c3)CC2)c1 5.91 µM
Cc1cc(C)nc(NC(=S)N2CCN(c3ccc([N+](=O)[O-])cc3Cl)CC2)c1 9.37 µM
COc1ccnc(NC(=S)N2CCN(c3ccc(Cl)cc3Cl)CC2)c1 13.2 µM
S=C(Nc1cc(Cl)ccn1)N1CCN(c2cc(Cl)cc(Cl)c2)CC1 13.2 µM
FC(F)(F)c1cccc(N2CCN(C(=S)Nc3nccc4ccccc34)CC2)c1 2.35 µM
Cc1ccnc(NC(=S)N2CCN(c3ccc(Br)cc3)CC2)c1 23.5 µM
Cc1cc(C)nc(NC(=S)N2CCN(c3cc(F)cc(F)c3)CC2)c1 37.3 µM
CN(C)c1ccc2nc(NC(=S)N3CCN(c4cccc(C(F)(F)F)c4)CC3)sc2c1 5.91 µM
FC(F)(F)c1cccc(N2CCN(C(=S)Nc3ccccn3)CC2)c1 46.9 µM
FC(F)(F)c1ccc(N2CCN(C(=S)Nc3ccccn3)CC2)cc1 21 µM
S=C(Nc1cc(Cl)ccn1)N1CCN(c2ccc3ccccc3n2)CC1 33.2 µM
Cc1ccnc(NC(=S)N2CCN(c3cc(C(F)(F)F)cc(C(F)(F)F)c3)CC2)c1 13.2 µM
Cc1cc(C)nc(NC(=S)N2CCN(c3ccc(Cl)cc3Cl)CC2)c1 23.5 µM

Reference: PubChem BioAssay AID540352 (National Center for Advancing Translational Sciences (NCATS), 2011)
